{
  "source": "PubChem BioAssay (EPA / NIEHS)",
  "note": "Where “and” joins values, the source holds several entries; their conditions need not be identical. Identical values can stand only once. Records with an inconclusive call do not appear. Calls of active or inactive are those of the source. How the source made its calls, unless noted: active means hit-call score of the fitted dose curve at least 0.9, where 1 is the maximum; inconclusive means response in the unintended direction; inactive means score below 0.9.",
  "data": [
    {"read-out": "not listed separately", "assay": "CLD_ACTIN_6hr: CellzDirect (CLD) Gene Expression Assay for Baseline Control (Actin) at 6 hours (AID 2283676);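 further: active means increased actin mRNA relative to DMSO vehicle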", "how_it_was_run": "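Baseline actin transcript level measured by qNPA (S1 nuclease protection, chemiluminescence) in human hepatocyte cultures 6 h after chemical exposure; 0.2% DMSO vehicle as reference, cytotoxicity noted from morphology.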", "values": [
      {"smiles": "CCSC(=O)N(CC)C1CCCCC1", "outcome": "inactive"},
      {"smiles": "Cc1ccccc1CO[C@@H]1C[C@@]2(C(C)C)CC[C@]1(C)O2", "outcome": "inactive"},
      {"smiles": "CCNc1nc(NC(C)C)nc(SC)n1", "outcome": "inactive"},
      {"smiles": "CN(C)c1nc(=O)n(C2CCCCC2)c(=O)n1C", "outcome": "inactive"},
      {"smiles": "CCC(C)(CC)c1cc(NC(=O)c2c(OC)cccc2OC)on1", "outcome": "inactive"}
    ]},
    {"read-out": "Cytochrome P450 2B6 (Homo sapiens) (UniProt P20813)", "assay": "CLD_CYP2B6_6hr: CellzDirect (CLD) Gene Expression Assay for xenobiotic metabolism (CYP2B6) at 6 hours (AID 2283677);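 further: actives raise CYP2B6 transcript above DMSO baseline so AC50 marks an inducer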", "how_it_was_run": "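CYP2B6 transcript levels, read by chemiluminescent qNPA, were fitted for increase versus DMSO baseline; cultured human liver hepatocytes from two donor preparations were harvested 6 h after exposure to test chemicals at multiple concentrations.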", "values": [
      {"smiles": "CCSC(=O)N(CC)C1CCCCC1", "AC50": "3.97 µM (active)"},
      {"smiles": "CCNc1nc(NC(C)C)nc(SC)n1", "AC50": "1 µM (active)"},
      {"smiles": "CN(C)c1nc(=O)n(C2CCCCC2)c(=O)n1C", "outcome": "inactive"},
      {"smiles": "CCC(C)(CC)c1cc(NC(=O)c2c(OC)cccc2OC)on1", "AC50": "0.116 µM (active)"}
    ]},
    {"test_system": "not listed separately", "assay": "CCTE_Padilla_ZF_144hpf_TERATOSCORE: (Legacy) CCTE's 144 Hour Post-fertilization zebrafish Assay Teratoscore, Padilla Lab (AID 2283679; active means hit-call score of the fitted dose curve at least 0.9, where 1 is the maximum; inactive means score below 0.9;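 on AC50: zebrafish embryos with chorions exposed by immersion from 6-8 hpf to 5 dpf with daily renewal; teratogenicity score from eye scoring of death hatching and malformations at 144 hpf; higher score means more developmental defects relative to DMSO baseline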)", "how_it_was_run": "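Larvae scored by eye at 144 hpf for death, hatching and malformations after a day in clean Hanks'. Before that, daily-renewed exposure at 80 uM (0.4% DMSO, 26C) from roughly 6-8 hpf through 5 dpf, 4 embryos per chemical.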", "values": [
      {"smiles": "CCSC(=O)N(CC)C1CCCCC1", "outcome": "inactive"},
      {"smiles": "C[C@]12CCC(=O)C=C1CC[C@@H]1[C@@H]2CC[C@]2(C)C(=O)CC[C@@H]12", "AC50": "31.8 µM (active)"},
      {"smiles": "Cc1ccccc1CO[C@@H]1C[C@@]2(C(C)C)CC[C@]1(C)O2", "AC50": "73.1 µM (active)"},
      {"smiles": "CO/C=C(/C(=O)OC)c1ccccc1COc1cccc(C(F)(F)F)n1", "AC50": "0.168 µM (active)"},
      {"smiles": "ClC(Cl)=C(c1ccc(Cl)cc1)c1ccc(Cl)cc1", "AC50": "8.32 µM (active)"},
      {"smiles": "CCNc1nc(NC(C)C)nc(SC)n1", "AC50": "149 µM (active)"},
      {"smiles": "CCCN(CCC)N=O", "outcome": "inactive"},
      {"smiles": "ClC1=C(Cl)[C@]2(Cl)[C@@H]3[C@H]4C[C@H]([C@@H]5O[C@H]45)[C@@H]3[C@@]1(Cl)C2(Cl)Cl", "AC50": "0.00973 µM (active)"},
      {"smiles": "CN(C)CCO", "outcome": "inactive"},
      {"smiles": "Oc1c(Cl)c(Cl)c(Cl)c(Cl)c1Cl", "AC50": "0.806 µM (active)"},
      {"smiles": "CN(C)c1nc(=O)n(C2CCCCC2)c(=O)n1C", "outcome": "inactive"},
      {"smiles": "CCC(C)(CC)c1cc(NC(=O)c2c(OC)cccc2OC)on1", "AC50": "58.2 µM (active)"},
      {"smiles": "CCC(=O)O[C@H]1CC[C@H]2[C@@H]3CCC4=CC(=O)CC[C@]4(C)[C@H]3CC[C@]12C", "AC50": "79.4 µM (active)"},
      {"smiles": "CC#Cc1cc(C)nc(Nc2ccccc2)n1", "AC50": "33.4 µM (active)"},
      {"smiles": "O=NN(c1ccccc1)c1ccccc1", "AC50": "53.4 µM (active)"},
      {"smiles": "CCCCCCCCCc1ccc(O)cc1", "AC50": "61.4 µM (active)"},
      {"smiles": "Cc1cc(O)ccc1Cl", "AC50": "112 µM (active)"},
      {"smiles": "Oc1ccc(Cl)cc1Cl", "AC50": "56.6 µM (active)"},
      {"smiles": "O=C(NC(=O)c1cc(F)c(F)cc1Cl)Nc1cc(F)ccc1N1CCC(C(=O)O)CC1", "AC50": "31 µM (active)"},
      {"smiles": "CCC(C)(c1ccc(O)cc1)c1ccc(O)cc1", "AC50": "15.5 µM (active) and 1.34 µM (active)"},
      {"smiles": "CC(c1ccc(O)cc1)(c1ccc(O)cc1)c1ccc(O)cc1", "outcome": "inactive"},
      {"smiles": "NS(=O)(=O)C(F)(F)C(F)(F)C(F)(F)C(F)(F)C(F)(F)C(F)(F)C(F)(F)C(F)(F)F", "AC50": "0.45 µM (active)"}
    ]},
    {"read-out": "Cytochrome P450 3A4 (Homo sapiens) (UniProt P08684)", "assay": "CLD_CYP3A4_6hr: CellzDirect (CLD) Gene Expression Assay for xenobiotic metabolism (CYP3A4) at 6 hours (AID 2283680)", "how_it_was_run": "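CYP3A4 mRNA induction, 6 h after dosing of cultured primary human hepatocytes from two donors, read by quantitative nuclease protection (qNPA, chemiluminescence). Vehicle 0.2% DMSO as baseline; morphology-based cytotoxicity annotated yes/no.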", "values": [
      {"smiles": "CCSC(=O)N(CC)C1CCCCC1", "outcome": "inactive"},
      {"smiles": "CCNc1nc(NC(C)C)nc(SC)n1", "AC50": "1.79 µM (active)"},
      {"smiles": "CN(C)c1nc(=O)n(C2CCCCC2)c(=O)n1C", "outcome": "inactive"},
      {"smiles": "CCC(C)(CC)c1cc(NC(=O)c2c(OC)cccc2OC)on1", "AC50": "0.0356 µM (active)"}
    ]},
    {"read-out": "Glyceraldehyde-3-phosphate dehydrogenase (Homo sapiens) (UniProt P04406)", "assay": "CLD_GAPDH_6hr: CellzDirect (CLD) Gene Expression Assay for Baseline Control (Glyceraldehyde 3-phosphate dehydrogenase) at 6 hours (AID 2283681);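 further: active means increased signal relative to DMSO vehicle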", "how_it_was_run": "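GAPDH baseline-control readout from qNPA (S1 nuclease digestion, probe hybridization, chemiluminescence) in lysates of cultured human hepatocytes harvested 6 h post-dosing. Chemicals tested at multiple concentrations versus 0.2% DMSO vehicle; microscopy-based cytotoxicity flagged yes/no.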", "values": [
      {"smiles": "Cc1ccccc1CO[C@@H]1C[C@@]2(C(C)C)CC[C@]1(C)O2", "outcome": "inactive"},
      {"smiles": "CCNc1nc(NC(C)C)nc(SC)n1", "outcome": "inactive"},
      {"smiles": "CN(C)c1nc(=O)n(C2CCCCC2)c(=O)n1C", "outcome": "inactive"},
      {"smiles": "CCC(C)(CC)c1cc(NC(=O)c2c(OC)cccc2OC)on1", "outcome": "inactive"}
    ]},
    {"read-out": "xenobiotic metabolism (CYP1A2), CYP1A2 (gene 1544)", "assay": "CLD_CYP1A2_24hr: CellzDirect (CLD) Gene Expression Assay for xenobiotic metabolism (CYP1A2) at 24 hours (AID 2283683)", "how_it_was_run": "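CYP1A2 mRNA induction measured by quantitative nuclease protection (chemiluminescent) in human primary hepatocytes 24 h after multi-concentration chemical dosing with daily fresh solutions. DMSO (0.2%) baseline; positive-direction fitting; morphology-based cytotoxicity noted.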", "values": [
      {"smiles": "CCSC(=O)N(CC)C1CCCCC1", "outcome": "inactive"},
      {"smiles": "Cc1ccccc1CO[C@@H]1C[C@@]2(C(C)C)CC[C@]1(C)O2", "AC50": "16.5 µM (active)"},
      {"smiles": "CCNc1nc(NC(C)C)nc(SC)n1", "AC50": "1.29 µM (active)"},
      {"smiles": "CN(C)c1nc(=O)n(C2CCCCC2)c(=O)n1C", "outcome": "inactive"},
      {"smiles": "CCC(C)(CC)c1cc(NC(=O)c2c(OC)cccc2OC)on1", "AC50": "8.57 µM (active)"}
    ]},
    {"read-out": "ABC Transporter (ABCB1), ABCB1 (gene 5243)", "assay": "CLD_ABCB1_24hr: CellzDirect (CLD) Gene Expression Assay for ABC Transporter (ABCB1) at 24 hours (AID 2283684)", "how_it_was_run": "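ABCB1 mRNA induction versus 0.2% DMSO vehicle was read by qNPA chemiluminescence at 24 h. Cultured human hepatocytes from two donor preparations received daily fresh dosing, and phase-contrast cytotoxicity calls were annotated alongside the data.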", "values": [
      {"smiles": "CCSC(=O)N(CC)C1CCCCC1", "outcome": "inactive"},
      {"smiles": "Cc1ccccc1CO[C@@H]1C[C@@]2(C(C)C)CC[C@]1(C)O2", "outcome": "inactive"},
      {"smiles": "CCNc1nc(NC(C)C)nc(SC)n1", "outcome": "inactive"},
      {"smiles": "CN(C)c1nc(=O)n(C2CCCCC2)c(=O)n1C", "outcome": "inactive"},
      {"smiles": "CCC(C)(CC)c1cc(NC(=O)c2c(OC)cccc2OC)on1", "outcome": "inactive"}
    ]},
    {"read-out": "Cytochrome P450 2B6 (Homo sapiens) (UniProt P20813)", "assay": "CLD_CYP2B6_24hr: CellzDirect (CLD) Gene Expression Assay for xenobiotic metabolism (CYP2B6) at 24 hours (AID 2283686)", "how_it_was_run": "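qNPA chemiluminescent measurement of mRNA at 24 hours in human primary hepatocyte cultures from two donor preparations, with daily fresh dosing and 0.2% DMSO vehicle as baseline. Morphology-based cytotoxicity flagged yes/no.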", "values": [
      {"smiles": "CCSC(=O)N(CC)C1CCCCC1", "AC50": "6.17 µM (active)"},
      {"smiles": "Cc1ccccc1CO[C@@H]1C[C@@]2(C(C)C)CC[C@]1(C)O2", "AC50": "3.91 µM (active)"},
      {"smiles": "CCNc1nc(NC(C)C)nc(SC)n1", "AC50": "0.92 µM (active)"},
      {"smiles": "CN(C)c1nc(=O)n(C2CCCCC2)c(=O)n1C", "outcome": "inactive"},
      {"smiles": "CCC(C)(CC)c1cc(NC(=O)c2c(OC)cccc2OC)on1", "AC50": "0.259 µM (active)"}
    ]},
    {"read-out": "Cytochrome P450 2C19 (Homo sapiens) (UniProt P33261)", "assay": "CLD_CYP2C19_24hr: CellzDirect (CLD) Gene Expression Assay for xenobiotic metabolism (CYP2C19) at 24 hours (AID 2283687);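 further: activity means mRNA induction above DMSO vehicle baseline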", "how_it_was_run": "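CYP2C19 mRNA was quantified by qNPA chemiluminescence after 24 h of daily dosing of cultured human primary hepatocytes from two donors; vehicle was 0.2% DMSO, and increases over DMSO baseline were fitted.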", "values": [
      {"smiles": "CCSC(=O)N(CC)C1CCCCC1", "outcome": "inactive"},
      {"smiles": "Cc1ccccc1CO[C@@H]1C[C@@]2(C(C)C)CC[C@]1(C)O2", "outcome": "inactive"},
      {"smiles": "CN(C)c1nc(=O)n(C2CCCCC2)c(=O)n1C", "outcome": "inactive"}
    ]},
    {"read-out": "Cytochrome P450 2C9 (Homo sapiens) (UniProt P11712)", "assay": "CLD_CYP2C9_24hr: CellzDirect (CLD) Gene Expression Assay for xenobiotic metabolism (CYP2C9) at 24 hours (AID 2283688)", "how_it_was_run": "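Induction of CYP2C9 mRNA was quantified by quantitative nuclease protection assay (chemiluminescence), gain of signal versus 0.2% DMSO vehicle, 24 h after dosing. Human primary hepatocytes (two donors) received fresh chemical daily at multiple concentrations; morphology-based cytotoxicity flagged yes/no.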", "values": [
      {"smiles": "Cc1ccccc1CO[C@@H]1C[C@@]2(C(C)C)CC[C@]1(C)O2", "outcome": "inactive"},
      {"smiles": "CCNc1nc(NC(C)C)nc(SC)n1", "outcome": "inactive"},
      {"smiles": "CCC(C)(CC)c1cc(NC(=O)c2c(OC)cccc2OC)on1", "outcome": "inactive"}
    ]},
    {"read-out": "Cytochrome P450 3A4 (Homo sapiens) (UniProt P08684)", "assay": "CLD_CYP3A4_24hr: CellzDirect (CLD) Gene Expression Assay for xenobiotic metabolism (CYP3A4) at 24 hours (AID 2283689)", "how_it_was_run": "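CYP3A4 mRNA induction read by quantitative nuclease protection (chemiluminescence) 24 hr after dosing. Cultured human hepatocytes (two donor preparations) treated daily, vehicle 0.2% DMSO; phase-contrast morphology annotates cytotoxicity.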", "values": [
      {"smiles": "CCSC(=O)N(CC)C1CCCCC1", "AC50": "0.000663 µM (active)"},
      {"smiles": "Cc1ccccc1CO[C@@H]1C[C@@]2(C(C)C)CC[C@]1(C)O2", "AC50": "20 µM (active)"},
      {"smiles": "CCNc1nc(NC(C)C)nc(SC)n1", "AC50": "4.22 µM (active)"},
      {"smiles": "CN(C)c1nc(=O)n(C2CCCCC2)c(=O)n1C", "AC50": "3.97 µM (active)"},
      {"smiles": "CCC(C)(CC)c1cc(NC(=O)c2c(OC)cccc2OC)on1", "AC50": "0.0271 µM (active)"}
    ]}
  ]
}
